# Experimental data: the supplement of paper PMC8728848
# The entries come from a sample that favours the strongest signals as a whole.
# B1: Intelectin-1a (Mus musculus) (protein)
# chain: AEWSHPQFEKAEENLDTNRWGNSFFSSLPRSCKEIKQEHTKAQDGLYFLRTKNGVIYQTFCDMTTAGGGWTLVASVHENNMRGKCTVGDRWSSQQGNRADYPEGDGNWANYNTFGSAEAATSDDYKNPGYFDIQAENLGIWHVPNKSPLHNWRKSSLLRYRTFTGFLQHLGHNLFGLYKKYPVKYGEGKCWTDNGPALPVVYDFGDARKTASYYSPSGQREFTAGYVQFRVFNNERAASALCAGVRVTGCNTEHHCIGGGGFFPEGNPVQCGDFASFDWDGYGTHNGYSSSRKITEAAVLLFYR
# B2: Tectonin 2 (Laccaria bicolor) (protein)
# chain: MPWKGISGSLSRISAGSVTNVWGVNAANNIYRYTGDDAKPWVQIPGALTDIGAAADGTVWGVNAAGNIYRYVWDSNHWTQIKGALKRISAGSRTNVWGVNAGGAIYRYTGDDANPWVQIPGVLSDIGAGADGTVWGVNAAGEIYRYTGDQGDPNHWVKIPGALSAISAGIKTNVWGVNSANNIYTSTGDDKNPWLGIGGSLVDIGAGTDGVVWGVNAGGGIYRWIRD
# How the values were obtained:
# Test in all cases: glycan array binding signal (z-score within array); higher = stronger binding
# Conditions in all cases: glycan notation: IUPAC condensed, linker removed
# [1] = biological target: GlcNAc(b1-4)Gal(b1-4)GlcNAc
# Procedure, shortened: (§1)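 The binding signal is a Z-score computed within each array. Data were drawn from 3228 arrays in the Consortium for Functional Glycomics database, restricted to those with a known protein sequence. Scores were averaged over arrays of the same protein sequence at different concentrations or buffers, and over linkers, and negative values can be taken as non-binding.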
# [2] = biological target: Neu5Ac(a2-3)Gal(b1-3)GlcNAc(b1-2)Man(a1-3)[GlcNAc(b1-4)][Neu5Ac(a2-3)Gal(b1-3)GlcNAc(b1-2)Man(a1-6)]Man(b1-4)GlcNAc(b1-4)GlcNAc
# Procedure, shortened: as §1
# [3] = biological target: Neu5Ac(a2-3)Gal(b1-3)GlcNAc(b1-3)GalNAc
# Procedure, shortened: as §1
# [4] = biological target: Neu5Ac(a2-3)Gal(b1-3)GlcNAc(b1-6)GalNAc
# Procedure, shortened: as §1
# [5] = biological target: Neu5Ac(a2-3)Gal(b1-3)[Neu5Ac(a2-6)]GalNAc
# Procedure, shortened: as §1
# [6] = biological target: Neu5Ac(a2-3)Gal(b1-4)GlcNAc
# Procedure, shortened: as §1
# [7] = biological target: Neu5Ac(a2-3)Gal(b1-4)GlcNAc(b1-3)Gal(b1-3)GlcNAc
# Procedure, shortened: as §1
# [8] = biological target: Neu5Ac(a2-3)Gal(b1-4)GlcNAc(b1-3)Gal(b1-4)[Fuc(a1-3)]GlcNAc
# Procedure, shortened: as §1
# [9] = biological target: Neu5Ac(a2-3)Gal(b1-4)[Fuc(a1-3)]GlcNAc(b1-3)GalNAc
# Procedure, shortened: as §1
# [10] = biological target: Neu5Ac(a2-6)Gal(b1-4)GlcNAc(b1-2)Man(a1-3)Man(b1-4)GlcNAc(b1-4)GlcNAc
# Procedure, shortened: as §1
# [11] = biological target: Neu5Ac(a2-6)Gal(b1-4)GlcNAc(b1-2)Man(a1-3)[Man(a1-6)]Man(b1-4)GlcNAc(b1-4)GlcNAc
# Procedure, shortened: as §1
# [12] = biological target: Neu5Ac(a2-6)Gal(b1-4)GlcNAc(b1-2)Man(a1-6)Man(b1-4)GlcNAc(b1-4)GlcNAc
# Procedure, shortened: as §1
# [13] = biological target: Neu5Ac(a2-6)Gal(b1-4)GlcNAc(b1-3)Gal(b1-4)GlcNAc(b1-3)Gal(b1-4)GlcNAc
# Procedure, shortened: as §1
# [14] = biological target: Neu5Ac(a2-8)Neu5Ac(a2-3)[GalNAc(b1-4)]Gal(b1-4)Glc
# Procedure, shortened: as §1
# [15] = biological target: Neu5Ac(a2-8)Neu5Ac(a2-8)Neu5Ac(a2-3)Gal(b1-4)Glc
# Procedure, shortened: as §1
# [16] = biological target: Fuc(a1-2)Gal(b1-3)GlcNAc(b1-2)Man(a1-3)[Fuc(a1-2)Gal(b1-3)GlcNAc(b1-2)Man(a1-6)]Man(b1-4)GlcNAc(b1-4)[Fuc(a1-6)]GlcNAc
# Procedure, shortened: as §1
# Fuc(a1-2)Gal(b1-4)Glc6S = biological target: Fuc(a1-2)Gal(b1-4)Glc6S
# Procedure, shortened: as §1
# [17] = biological target: Fuc(a1-2)[Gal(a1-3)]Gal(b1-4)GlcNAc(b1-2)Man(a1-3)[Fuc(a1-2)[Gal(a1-3)]Gal(b1-4)GlcNAc(b1-2)Man(a1-6)]Man(b1-4)GlcNAc(b1-4)GlcNAc
# Procedure, shortened: as §1
# [18] = biological target: Fuc(a1-2)[GalNAc(a1-3)]Gal(b1-4)GlcNAc(b1-2)Man(a1-3)[Fuc(a1-2)[GalNAc(a1-3)]Gal(b1-4)GlcNAc(b1-2)Man(a1-6)]Man(b1-4)GlcNAc(b1-4)GlcNAc
# Procedure, shortened: as §1
# [19] = biological target: Fuc(a1-2)[GalNAc(a1-3)]Gal(b1-4)[Fuc(a1-3)]GlcNAc
# Procedure, shortened: as §1
# [20] = biological target: Fuc(a1-3)[Gal(b1-4)]GlcNAc(b1-4)Gal(b1-4)[Fuc(a1-3)]GlcNAc(b1-4)Gal(b1-4)[Fuc(a1-3)]GlcNAc
# Procedure, shortened: as §1
# [21] = biological target: Fuc(a1-3)[Gal3S(b1-4)]GlcNAc6S
# Procedure, shortened: as §1
# [22] = biological target: Gal(a1-3)Gal(b1-3)[Fuc(a1-4)]GlcNAc(b1-2)Man(a1-3)[Gal(a1-3)Gal(b1-3)[Fuc(a1-4)]GlcNAc(b1-2)Man(a1-6)]Man(b1-4)GlcNAc(b1-4)GlcNAc
# Procedure, shortened: as §1
# Gal(b1-3)GalNAc = biological target: Gal(b1-3)GalNAc
# Procedure, shortened: as §1
# [23] = biological target: Gal(b1-3)GalNAc(a1-3)[Fuc(a1-2)]Gal(b1-4)Glc
# Procedure, shortened: as §1
# [24] = biological target: Gal(b1-3)GalNAc(b1-4)Gal(b1-4)Glc
# Procedure, shortened: as §1
# [25] = biological target: Gal(b1-3)GlcNAc(b1-2)Man(a1-3)[Gal(b1-3)GlcNAc(b1-2)Man(a1-6)]Man(b1-4)GlcNAc(b1-4)GlcNAc
# Procedure, shortened: as §1
# [26] = biological target: Gal(b1-3)[Fuc(a1-4)]GlcNAc
# Procedure, shortened: as §1
# [27] = biological target: Gal(b1-4)GlcNAc(b1-2)Man(a1-3)Man(b1-4)GlcNAc(b1-4)GlcNAc
# Procedure, shortened: as §1
# [28] = biological target: Gal(b1-4)GlcNAc(b1-2)[Gal(b1-4)GlcNAc(b1-4)]Man(a1-3)[Gal(b1-4)GlcNAc(b1-2)[Gal(b1-4)GlcNAc(b1-6)]Man(a1-6)]Man(b1-4)GlcNAc(b1-4)GlcNAc
# Procedure, shortened: as §1
# [29] = biological target: Gal(b1-4)GlcNAc(b1-2)[Gal(b1-4)GlcNAc(b1-4)]Man(a1-3)[GlcNAc(b1-4)][Gal(b1-4)GlcNAc(b1-2)Man(a1-6)]Man(b1-4)GlcNAc(b1-4)GlcNAc
# Procedure, shortened: as §1
# [30] = biological target: Gal(b1-4)GlcNAc(b1-3)Gal(b1-4)[Fuc(a1-3)GlcNAc(b1-6)]Gal(b1-4)Glc
# Procedure, shortened: as §1
# Gal6S(b1-4)GlcNAc6S = biological target: Gal6S(b1-4)GlcNAc6S
# Procedure, shortened: as §1
# Glc(a1-6)Glc(a1-6)Glc = biological target: Glc(a1-6)Glc(a1-6)Glc
# Procedure, shortened: as §1
# Glc(b1-4)Glc = biological target: Glc(b1-4)Glc
# Procedure, shortened: as §1
# GlcA(b1-3)GlcNAc = biological target: GlcA(b1-3)GlcNAc
# Procedure, shortened: as §1
# [31] = biological target: GlcNAc(a1-4)Gal(b1-4)GlcNAc(b1-3)Gal(b1-4)GlcNAc
# Procedure, shortened: as §1
# [32] = biological target: GlcNAc(a1-4)Gal(b1-4)GlcNAc(b1-3)Gal(b1-4)[Fuc(a1-3)]GlcNAc(b1-3)Gal(b1-4)[Fuc(a1-3)]GlcNAc
# Procedure, shortened: as §1
# [33] = biological target: GlcNAc(b1-2)Man(a1-3)[GlcNAc(b1-2)Man(a1-6)]Man(b1-4)GlcNAc(b1-4)[Fuc(a1-6)]GlcNAc
# Procedure, shortened: as §1
# [34] = biological target: GlcNAc(b1-2)[GlcNAc(b1-4)]Man(a1-3)[GlcNAc(b1-4)][GlcNAc(b1-2)Man(a1-6)]Man(b1-4)GlcNAc(b1-4)GlcNAc
# Procedure, shortened: as §1
# GlcNAc(b1-3)Man = biological target: GlcNAc(b1-3)Man
# Procedure, shortened: as §1
# [35] = biological target: GlcNAc(b1-3)[GlcNAc(b1-6)]GalNAc
# Procedure, shortened: as §1
# Man(a1-3)[Man(a1-6)]Man = biological target: Man(a1-3)[Man(a1-6)]Man
# Procedure, shortened: as §1
# Man(a1-6)Man = biological target: Man(a1-6)Man
# Procedure, shortened: as §1
# [36] = biological target: Neu5Ac(a2-3)Gal(b1-3)GalNAc(b1-3)Gal(a1-4)Gal(b1-4)Glc
# Procedure, shortened: as §1
# [37] = biological target: Neu5Ac(a2-3)Gal(b1-3)GalNAc(b1-4)[Neu5Ac(a2-3)]Gal(b1-4)Glc
# Procedure, shortened: as §1
# [38] = biological target: Neu5Ac(a2-6)Gal(b1-4)GlcNAc(b1-3)GalNAc
# Procedure, shortened: as §1
# Neu5Ac(a2-6)GalNAc = biological target: Neu5Ac(a2-6)GalNAc
# Procedure, shortened: as §1
# Neu5Ac(a2-8)Neu5Ac = biological target: Neu5Ac(a2-8)Neu5Ac
# Procedure, shortened: as §1
# [39] = biological target: Neu5Ac(a2-8)Neu5Ac(a2-8)Neu5Ac(a2-3)[GalNAc(b1-4)]Gal(b1-4)Glc
# Procedure, shortened: as §1
# [40] = biological target: Neu5Ac(a2-8)Neu5Ac(a2-8)Neu5Ac(a2-8)Neu5Ac(a2-3)[GalNAc(b1-4)]Gal(b1-4)Glc
# Procedure, shortened: as §1
# [41] = biological target: Neu5Ac9Ac(a2-6)Gal(b1-4)GlcNAc
# Procedure, shortened: as §1
binder,measurement,setting,value
B1,glycan array binding signal (z-score),[1],-0.454
same,glycan array binding signal (z-score),[2],-0.723
same,glycan array binding signal (z-score),[3],-0.237
same,glycan array binding signal (z-score),[4],0.808
same,glycan array binding signal (z-score),[5],-0.222
same,glycan array binding signal (z-score),[6],-1.12
same,glycan array binding signal (z-score),[7],-0.402
same,glycan array binding signal (z-score),[8],-0.8
same,glycan array binding signal (z-score),[9],6.37
same,glycan array binding signal (z-score),[10],0.578
same,glycan array binding signal (z-score),[11],3.98
same,glycan array binding signal (z-score),[12],-0.293
same,glycan array binding signal (z-score),[13],0.765
same,glycan array binding signal (z-score),[14],-0.791
same,glycan array binding signal (z-score),[15],-0.483
B2,glycan array binding signal (z-score),[16],-0.069
same,glycan array binding signal (z-score),Fuc(a1-2)Gal(b1-4)Glc6S,-0.349
same,glycan array binding signal (z-score),[17],9.62
same,glycan array binding signal (z-score),[18],-0.16
same,glycan array binding signal (z-score),[19],-0.145
same,glycan array binding signal (z-score),[20],-0.16
same,glycan array binding signal (z-score),[21],0.299
same,glycan array binding signal (z-score),[22],-0.008
same,glycan array binding signal (z-score),Gal(b1-3)GalNAc,-0.212
same,glycan array binding signal (z-score),[23],-0.46
same,glycan array binding signal (z-score),[24],-0.123
same,glycan array binding signal (z-score),[25],0.354
same,glycan array binding signal (z-score),[26],-0.348
same,glycan array binding signal (z-score),[27],-0.226
same,glycan array binding signal (z-score),[28],-0.038
same,glycan array binding signal (z-score),[29],0.732
same,glycan array binding signal (z-score),[30],-0.568
same,glycan array binding signal (z-score),Gal6S(b1-4)GlcNAc6S,2.71
same,glycan array binding signal (z-score),Glc(a1-6)Glc(a1-6)Glc,-0.136
same,glycan array binding signal (z-score),Glc(b1-4)Glc,-0.277
same,glycan array binding signal (z-score),GlcA(b1-3)GlcNAc,4.49
same,glycan array binding signal (z-score),[31],-0.238
same,glycan array binding signal (z-score),[32],2.15
same,glycan array binding signal (z-score),[33],0.258
same,glycan array binding signal (z-score),[34],-0.327
same,glycan array binding signal (z-score),GlcNAc(b1-3)Man,-0.371
same,glycan array binding signal (z-score),[35],-0.21
same,glycan array binding signal (z-score),Man(a1-3)[Man(a1-6)]Man,-0.426
same,glycan array binding signal (z-score),Man(a1-6)Man,-0.438
same,glycan array binding signal (z-score),[36],0.073
same,glycan array binding signal (z-score),[37],2.34
same,glycan array binding signal (z-score),[8],2.47
same,glycan array binding signal (z-score),[9],2.62
same,glycan array binding signal (z-score),[38],1.14
same,glycan array binding signal (z-score),Neu5Ac(a2-6)GalNAc,-0.325
same,glycan array binding signal (z-score),Neu5Ac(a2-8)Neu5Ac,-0.07
same,glycan array binding signal (z-score),[39],-0.445
same,glycan array binding signal (z-score),[40],2.33
same,glycan array binding signal (z-score),[41],0.77
